This is an account of results in ChEMBL document CHEMBL4513149, “CO-ADD screening of MMV (CH) - MMV compounds” (2021).

Results with a measured potency or affinity are listed apart.

The subject of one test is Klebsiella pneumoniae. The following applies: Concentration 20 uM; ASSAY_TEST Inhibition of Bacterial Growth; detection method Absorption (OD600); MEDIA CAMHB; plate type 384well; NBS; CORNING #3640; time 18 hr.
A further test has as its system Candida albicans. The settings on record: 20 µM.
Another test deals with Cryptococcus neoformans. The settings on record: Concentration 20 uM; ASSAY_TEST Inhibition of Fungal Growth; detection method Resazurin; Absorption (OD600-OD570); plate type 384well; NBS; CORNING #3640.

What is called Inhibition is the change of the read-out against control, counted positive when it falls. As for `CN1CCN(c2nccc3[nH]c(-c4cccc(F)c4)cc23)CC1`, the Inhibition is 12.23% in the test on Klebsiella pneumoniae, 5.85% in the test on Candida albicans and 5.1% in the test on Cryptococcus neoformans.

Regarding `CN(C)CCNC(=O)N1CCCN(c2ncnc3cc(-c4ccccc4)sc23)CC1`, the Inhibition with Klebsiella pneumoniae is 15.92%; with Candida albicans it was 2.85%; in the test with Cryptococcus neoformans, -8.19%.

As to `O=C(N[C@H](Cc1ccccc1)C(=O)Nc1ccccc1N1CCOCC1)c1cccs1`, the Inhibition with Klebsiella pneumoniae was 11.64%; in the test with Candida albicans it was 3.1%; in the test on Cryptococcus neoformans, -4.85%.

Turning to `CCC(=O)Nc1ccccc1C(=O)Nc1ccccn1`, the Inhibition is 11.13% in the test with Klebsiella pneumoniae, 3.37% in the test on Candida albicans and -4.64% in the test with Cryptococcus neoformans.

Take `Clc1cccc(CO[C@H]2CCc3ccccc3[C@@H]2n2ccnn2)c1`: the Inhibition is 8.29% in the test on Klebsiella pneumoniae, 10.9% in the test on Candida albicans and -3.55% in the test on Cryptococcus neoformans.

For `O=C(NC1CC1)c1ccc(CSCc2ccccc2Cl)o1`, the Inhibition is 1.21% in the test with Klebsiella pneumoniae, 7.77% in the test on Candida albicans and -0.4% in the test on Cryptococcus neoformans.

Consider `CNc1cc(C)nc(C2CN(C(=O)c3n[nH]c4ccccc34)CCO2)c1` (configuration not stated), for which the Inhibition with Klebsiella pneumoniae is 20.78%; in the test with Candida albicans, 2.95%; in the test with Cryptococcus neoformans, -9.16%.

As for `Nc1nccc2ccc(Oc3ccncc3)cc12`, the Inhibition with Klebsiella pneumoniae is 18.43%; in the test on Candida albicans, 1.98%; in the test with Cryptococcus neoformans it was -6.05%.

`O=C(NCc1ccoc1)N1CCN(Cc2ccc3c(c2)OCO3)CC1`: the Inhibition with Klebsiella pneumoniae was determined as 7.21%; in the test on Candida albicans, 2.46%; in the test on Cryptococcus neoformans, 10.58%.

As to `CC(C)(C)n1nc(Cc2cccc3ccccc23)c2c(N)ncnc21`, the Inhibition in the test on Klebsiella pneumoniae was 2.54%; in the test with Candida albicans it was 3.16%; in the test with Cryptococcus neoformans, -9.17%.

Consider `CC(C)(C)c1ccc(N[C@@H]2CCCC[C@H]2NC(=O)c2ccco2)cc1`, for which the Inhibition in the test with Klebsiella pneumoniae was -12.61%; in the test on Candida albicans, 5.24%; in the test with Cryptococcus neoformans, -2.08%.

For the compound `C[C@H](C(N)=O)N1CCCC[C@@H]1c1ccc(OCc2cccc(F)c2)cc1`, the Inhibition in the test with Klebsiella pneumoniae is 9.46%; with Candida albicans it was 2.97%; in the test with Cryptococcus neoformans, -6.98%.

Turning to `O=C(NCCN1CCCC1)c1cc(NCCCCN2CCC(F)(F)CC2)nc2ccc(Cl)cc12`, the results for the Inhibition in the test on Klebsiella pneumoniae, in the test on Candida albicans and in the test on Cryptococcus neoformans were 15.7%, 2.73% and 24.05%, respectively.

Turning to `Cc1cc(C)cc(COc2ccc3c(C)c(CCC(=O)O)c(=O)oc3c2C)c1`, the Inhibition in the test on Klebsiella pneumoniae is 9.77%; in the test on Candida albicans it was 6.48%; in the test on Cryptococcus neoformans it was -0.19%.

Take `COc1ccc(Oc2ccc([C@@H](C)N(C)c3ncc4c(N)nc(N)nc4n3)cc2)cc1`: the Inhibition was 18.87% in the test with Klebsiella pneumoniae, 5.99% in the test on Candida albicans and -6.67% with Cryptococcus neoformans.

For the compound `CNC(=O)c1cc(S(=O)(=O)N2CCN(c3ccccn3)CC2)cs1`, the Inhibition was 10.77% in the test on Klebsiella pneumoniae, 2.91% in the test on Candida albicans and -8.81% in the test with Cryptococcus neoformans.

In the case of `CN1CCN(S(=O)(=O)c2ccc(-c3ccc4c(Nc5ccc6nn[nH]c6c5)ccnc4c3)cc2)CC1`, the figures for the Inhibition in the test with Klebsiella pneumoniae, in the test with Candida albicans and in the test with Cryptococcus neoformans were 5.15%, 4.6% and -7.38%, respectively.

Take `CN1CCN(c2cc(-c3ccc(F)cc3)nc(-c3ccncc3)n2)CC1`: the Inhibition was 4.2% with Klebsiella pneumoniae, 3.25% in the test on Candida albicans and -11.56% in the test on Cryptococcus neoformans.

`Cl.c1ccc(Oc2ccc(-c3cc(N4CCNCC4)[nH]n3)cc2)cc1`: the Inhibition in the test on Klebsiella pneumoniae is -6.32%; in the test on Candida albicans, 2.61%; in the test on Cryptococcus neoformans, -9.84%.

Take `O=C(CCC1CCCCC1)Nc1cccc(-c2nnc(-c3ccco3)o2)c1`: the Inhibition is 9.71% in the test with Klebsiella pneumoniae, 5.6% with Candida albicans and -12.99% in the test with Cryptococcus neoformans.

As for `CNC(=O)CNc1nc(-c2ccccn2)nc2scc(-c3ccccc3)c12`, the Inhibition in the test with Klebsiella pneumoniae was 15.46%; with Candida albicans, 0.88%; in the test on Cryptococcus neoformans, -5.07%.

Consider `O=C(NCCc1c[nH]c2ccccc12)c1cc2ccccc2oc1=O`, for which the values for the Inhibition in the test with Klebsiella pneumoniae, in the test on Candida albicans and in the test with Cryptococcus neoformans were 9.33%, 4.19% and -9.92%, respectively.

Turning to `c1coc(CNc2nc(N3CCCCC3)nc3ccccc23)c1`, the Inhibition is 7.9% with Klebsiella pneumoniae, 4.06% in the test with Candida albicans and -16.26% in the test with Cryptococcus neoformans.

As to `COc1cc(OC)cc(C(=O)NCC2Cc3cc(Cl)cc(-c4ccncc4)c3O2)c1` (configuration not stated), the Inhibition in the test with Klebsiella pneumoniae is 8.14%; in the test on Candida albicans, 4.34%; with Cryptococcus neoformans, -5.78%.

With `COc1ccc2nc(C)cc(OCC(=O)Nc3ccccc3OC)c2c1`, the figures for the Inhibition in the test with Klebsiella pneumoniae, in the test with Candida albicans and with Cryptococcus neoformans were 17.25%, 0.63% and -5.56%, respectively.

For the compound `CC1COC2(CCN(c3nc(=O)c4cc(C(F)(F)F)cc([N+](=O)[O-])c4s3)CC2)O1` (configuration not stated), the figures for the Inhibition in the test with Klebsiella pneumoniae, in the test on Candida albicans and in the test with Cryptococcus neoformans were 8.31%, 2.39% and -12.38%, respectively.

Turning to `COc1cc(C2=NCCN2)ccc1-c1cn(-c2cccc(C3=NCCN3)c2)nn1`, the Inhibition with Klebsiella pneumoniae amounted to 15.15%; with Candida albicans, 2.69%; with Cryptococcus neoformans it was 3.58%.

In the case of `CCS(=O)(=O)N(Cc1ccco1)Cc1cc2ccc(C)cc2nc1O`, the results for the Inhibition in the test on Klebsiella pneumoniae, with Candida albicans and with Cryptococcus neoformans were 2.3%, 3.52% and -6.36%, respectively.

For the compound `CCC(NC(=O)c1ccccc1NC(=O)c1ccc(C)cc1)C(=O)OC` (configuration not stated), the Inhibition in the test on Klebsiella pneumoniae is 8.73%; with Candida albicans it was 4.2%; in the test on Cryptococcus neoformans, -3.77%.

As to `COc1cc(C(F)(F)F)nc2ccc(C)c(N)c12`, the Inhibition is 11.25% in the test on Klebsiella pneumoniae, 6.41% in the test with Candida albicans and -9.66% with Cryptococcus neoformans.

For `CCOc1ccc2cc(-c3nn(CC4CCN(C)CC4)c4ncnc(N)c34)ccc2c1.Cl`, the Inhibition was 14.21% with Klebsiella pneumoniae, 4.38% with Candida albicans and -9.79% in the test on Cryptococcus neoformans.

Turning to `COc1ccc(C2=NN(C3CCCCCC3)C(=O)[C@@H]3CC=CC[C@H]23)cc1OCCCCOc1ccc(-c2nnn[nH]2)cc1`, the Inhibition was 8.89% in the test with Klebsiella pneumoniae, 6.64% in the test on Candida albicans and -7.83% in the test with Cryptococcus neoformans.

On to `O=C(Nc1cccc(Cl)c1)c1cnc(N2CCN(c3ccncc3)CC2)c(Cl)c1`, for which the results for the Inhibition with Klebsiella pneumoniae, in the test on Candida albicans and in the test with Cryptococcus neoformans were 13.15%, 2.09% and -9.48%, respectively.

Take `CCC(C)NC(=O)c1ccc(NC(=O)C2(c3ccccc3)CCCC2)cc1` (configuration not stated): the Inhibition in the test on Klebsiella pneumoniae worked out at 1.96%; in the test with Candida albicans it was 3.52%; in the test on Cryptococcus neoformans, 9.11%.
